Source: PubChem BioAssay (NCATS)
Inconclusive results are not listed. Calls of active or inactive are those of the source. Unless noted, the call rests on the fitted dose curve; in most records, active means well fitted curve in the direction sought with a large enough effect; inconclusive means small, poorly fitted or top-dose-only effect, or another doubt; inactive means no such curve, though single readings can be large; an effect the other way counts as inactive or inconclusive.

Key:
[1] = qHTS to identify inhibitors of the type 1 interferon - major histocompatibility complex class I in skeletal muscle: primary screen against the NCATS Mechanism Interrogation Plate v5.0 (MIPE) Libary (AID 1347411); further: nearly all actives have a fitted effect of over 65% in size; further: potency means the concentration at half of the fitted maximal effect;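 on activity change, negative = inhibition: plate controls were vehicle for no effect and reference inhibitor for full effect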
How it was run: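 IFN-beta-driven (4 ng/ml) HLA-B-HiBit expression in CRISPR-tagged C25cl48 myoblasts; compounds 11-pt, 1:3, max 46 uM, 24 hr exposure; lytic NanoLuc complementation luminescence.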

[2] = Primary qHTS for inhibitors of nuclear receptor binding SET domain protein 2 (NSD2) in an isogenic RCH-ACV NSD2 p.E1099K mutant (9B) (AID 1645876); further: nearly all actives have a fitted effect of over 70% in size; further: potency means the concentration at half of the fitted maximal effect
[3] = Primary qHTS for inhibitors of nuclear receptor binding SET domain protein 2 (NSD2) in an RCH-ACV wild type WT cells (2C) (AID 1645877); further: nearly all actives have a fitted effect of over 70% in size; further: potency means the concentration at half of the fitted maximal effect
[4] = target: Glutathione peroxidase 1 (Homo sapiens) (UniProt P07203); test: Primary qHTS Assay for Inhibitors of Recombinant Selenoprotein Glutathione Peroxidase 1 (GPX1) (AID 1845191); further: nearly all actives have a fitted effect of over 65% in size; further: potency means the concentration at half of the fitted maximal effect
How it was run: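 GPX1 10 nM, GR 100 nM, GSH 1 mM, NADPH 0.5 mM, CHP 0.5 mM (final). 30-min cpd preincubation, RT. Ex340/Em450 read t=0, t=15 min.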

[5] = target: Phospholipid hydroperoxide glutathione peroxidase GPX4 (Homo sapiens) (UniProt P36969); test: Primary qHTS Assay for Inhibitors of Recombinant Selenoprotein Glutathione Peroxidase 4 (GPX4) (AID 1845192); conditions: outcome: dose series up to 50 µM unless noted; further: nearly all actives have a fitted effect of over 65% in size; on activity change, negative = inhibition: on the % scale 0 is the no-effect control and ±100 the full control effect
How it was run: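 qHTS, GR-coupled: GPX4 200 nM + cpd 30 min RT → GSH 1 mM, NADPH 0.5 mM, GR 100 nM → CHP 0.5 mM start; fluor 340/450 at t0 and t15 min; no-enzyme wells as control.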

[6] = qHTS drug screen for cell cycle checkpoint inhibitors in PARPi-resistant BRCA-mutant ovarian cancer cell lines. (AID 1963452; calls by dose curve; further: potency means the concentration at half of the fitted maximal effect); conditions: PEO1/OlaR viability, CellTiter-Glo luminescence, 96 h; for Z-AUC: stronger effect = lower value
How it was run: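 PEO1, PEO4 and PEO1/OlaR ovarian cancer cells, 600 per well, exposed 96 h at 37C to a dilution series. Viability read by CellTiter-Glo luminescence, normalized to DMSO and empty wells; activity summarized as Z-AUC.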

[7] = qHTS assay to identify inhibitors of the type 1 interferon - major histocompatibility complex class I in skeletal muscle: Counter screen cell viability and HiBit confirmation (AID 1347412); conditions: iHSKM muscle cells + IFN-b, HiBiT or CellTiter-Glo, 24 h; for activity change, negative = inhibition: at 45.9 µM (top of the series); further: potency means the concentration at half of the fitted maximal effect; on activity change, negative = inhibition: on the % scale 0 is the no-effect control and ±100 the full control effect; on all read-outs here: nearly all actives have a fitted effect of over 60% in size
How it was run: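 HLA-B*08:01–HiBiT knock-in immortalized human myoblasts (C25cl48) stimulated with 4.0 ng/ml human IFN-beta and dosed with compound in a 12-point 1:3 titration (top final 46 uM). After 24 hrs at 37 C, HiBiT lytic luminescence or CellTiter Glo ATP read out.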

[8] = measured here: PEO1 parental Z-AUC

Chain of Glutathione peroxidase 1 (Homo sapiens) (P07203 whole entry, looked up): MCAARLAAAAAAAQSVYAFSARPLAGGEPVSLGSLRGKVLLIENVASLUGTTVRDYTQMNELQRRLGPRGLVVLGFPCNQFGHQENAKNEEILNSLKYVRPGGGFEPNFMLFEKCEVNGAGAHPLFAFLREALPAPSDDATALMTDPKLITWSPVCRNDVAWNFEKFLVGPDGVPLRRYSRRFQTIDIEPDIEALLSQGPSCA
Chain of Phospholipid hydroperoxide glutathione peroxidase GPX4 (Homo sapiens) (P36969 whole entry, looked up): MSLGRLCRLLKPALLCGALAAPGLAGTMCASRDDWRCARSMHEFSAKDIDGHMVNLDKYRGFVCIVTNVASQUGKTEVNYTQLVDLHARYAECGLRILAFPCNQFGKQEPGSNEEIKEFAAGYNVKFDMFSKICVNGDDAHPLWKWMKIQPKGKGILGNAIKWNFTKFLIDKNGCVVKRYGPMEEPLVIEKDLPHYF

## C=C1C(=O)O[C@H]2C[C@H](C)C(/C=C/C(C)=O)=CC[C@H]12
[1]
  Potency: 6580 nM (active)
[2]
  Potency: 1480 nM (active)
[3]
  Potency: 1320 nM (active)
[4]
  Potency: inactive
[5]
  Potency: inactive
[6]
  Z-AUC: 0.205 (inactive)
[6]; [8]
  Z-AUC: -0.357
[6]; measured here: PEO4 Z-AUC
  Z-AUC: -0.273
[7]; HiBiT
  Potency: 3130 nM (active)
[7]; Viability
  activity change, negative = inhibition: 64.7% (inactive)

## COc1cccc2c1C(=O)c1c(O)c3c(c(O)c1C2=O)C[C@@](O)(/C(CO)=N/NC(=O)CCCCCN1C(=O)C=CC1=O)C[C@@H]3O[C@H]1C[C@H](N)[C@H](O)[C@H](C)O1
[1]
  Potency: 3300 nM (active)
[2]
  Potency: 209 nM (active)
[3]
  Potency: 132 nM (active)
[4]
  Potency: inactive
[5]
  Potency: inactive
[6]
  Potency: 1100 nM (active)
[6]; [8]
  Z-AUC: -1.6
[6]; measured here: PEO4 Z-AUC
  Z-AUC: -1.55
[7]; HiBiT
  Potency: 2790 nM (active)
[7]; Viability
  activity change, negative = inhibition: -0.403% (inactive)

## C=C1C(=O)O[C@@H]2[C@H]3C(C)=CC[C@@]34O[C@@]4(C)CC[C@@H]12
[1]
  Potency: 16500 nM (active)
[2]
  Potency: 5250 nM (active)
[3]
  Potency: 4680 nM (active)
[4]
  Potency: inactive
[5]
  Potency: inactive
[6]
  Z-AUC: 0.243 (inactive)
[6]; [8]
  Z-AUC: 0.182
[6]; measured here: PEO4 Z-AUC
  Z-AUC: 0.342
[7]; HiBiT
  Potency: 12500 nM (active)
[7]; Viability
  activity change, negative = inhibition: 49.2% (inactive)

## CN1CCN(c2ccc3nc(-c4cc(C(C)(C)C)c(OCCCC(=O)NCCCN=[N+]=[N-])c(C(C)(C)C)c4)[nH]c3c2)CC1
[1]
  Potency: 13100 nM (active)
[2]
  Potency: 7420 nM (active)
[3]
  Potency: 6610 nM (active)
[6]
  Z-AUC: 0.842 (inactive)
[6]; [8]
  Z-AUC: 0.24
[6]; measured here: PEO4 Z-AUC
  Z-AUC: 0.156
[7]; Viability
  Potency: 24900 nM (active)

## C[C@@H](Oc1ccc2[nH]nc(/C=C/c3cnn(CCO)c3)c2c1)c1c(Cl)cncc1Cl
[1]
  Potency: 930 nM (active)
[2]
  Potency: 833 nM (active)
[3]
  Potency: 417 nM (active)
[4]
  Potency: inactive
[6]
  Z-AUC: -1.01 (inactive)
[6]; [8]
  Z-AUC: -0.521
[6]; measured here: PEO4 Z-AUC
  Z-AUC: -0.403
[7]; HiBiT
  Potency: 557 nM (active)

## CS[C@H]1SC[C@@H]2C(=O)N(C)[C@H](C(C)C)C(=O)OC[C@H](NC(=O)c3cnc4ccccc4n3)C(=O)N[C@H](C)C(=O)N(C)[C@H]1C(=O)N(C)[C@H](C(C)C)C(=O)OC[C@H](NC(=O)c1cnc3ccccc3n1)C(=O)N[C@H](C)C(=O)N2C
[1]
  Potency: 10.4 nM (active)
[2]
  Potency: 1.5 nM (active)
[3]
  Potency: 1 nM (active)
[4]
  Potency: inactive
[5]
  Potency: inactive
[6]
  Potency: 8.7 nM (active)
[6]; [8]
  Z-AUC: -3.58
[6]; measured here: PEO4 Z-AUC
  Z-AUC: -3.11
[7]; HiBiT
  Potency: 12.5 nM (active)
[7]; Viability
  activity change, negative = inhibition: 4.37% (inactive)

## Cc1ccc(-n2c(C)cc(-c3nnc4n3CCCCC4)c2C)cc1
[1]
  Potency: inactive
[2]
  Potency: 18600 nM (active)
[3]
  Potency: 18600 nM (active)
[4]
  Potency: inactive
[5]
  Potency: inactive
[6]
  Z-AUC: 1.28 (inactive)
[6]; [8]
  Z-AUC: 1.19
[6]; measured here: PEO4 Z-AUC
  Z-AUC: 1.13

## C=CC(=O)N1CC/C(=C\c2ccc(F)c([N+](=O)[O-])c2)C(=O)/C(=C/c2ccc(F)c([N+](=O)[O-])c2)C1
[1]
  Potency: 658 nM (active)
[2]
  Potency: 83.3 nM (active)
[3]
  Potency: 59 nM (active)
[4]
  Potency: inactive
[5]
  Potency: inactive
[6]
  Potency: 219 nM (active)
[6]; [8]
  Z-AUC: -2.29
[6]; measured here: PEO4 Z-AUC
  Z-AUC: -2.19
[7]; HiBiT
  Potency: 222 nM (active)

## C=CCNc1c(O)cc2c(O)c1C[C@@H](C)C[C@H](OC)[C@H](O)[C@@H](C)/C=C(/C)[C@H](OC(N)=O)[C@@H](OC)/C=C\C=C(\C)C(=O)N2
[1]
  Potency: 52.3 nM (active)
[2]
  Potency: 1660 nM (active)
[3]
  Potency: 1050 nM (active)
[4]
  Potency: inactive
[5]
  Potency: inactive
[6]
  Z-AUC: 0.465 (inactive)
[6]; [8]
  Z-AUC: 0.348
[6]; measured here: PEO4 Z-AUC
  Z-AUC: 0.268
[7]; HiBiT
  Potency: 44.3 nM (active)

## COC1=C2C[C@H](C)C[C@H](OC)[C@H](O)[C@@H](C)/C=C(/C)[C@H](OC(N)=O)[C@@H](OC)/C=C\C=C(\C)C(=O)NC(=CC1=O)C2=O
[1]
  Potency: 2940 nM (active)
[2]
  Potency: inactive
[3]
  Potency: inactive
[4]
  Potency: inactive
[5]
  Potency: inactive
[6]
  Z-AUC: 0.322 (inactive)
[6]; [8]
  Z-AUC: 0.489
[6]; measured here: PEO4 Z-AUC
  Z-AUC: 0.496
[7]; HiBiT
  Potency: 27.9 nM (active)

## C[C@@]12C(=O)OC(=O)[C@]1(C)[C@H]1CC[C@@H]2O1
[1]
  Potency: 5870 nM (active)
[2]
  Potency: 6610 nM (active)
[3]
  Potency: 4680 nM (active)
[4]
  Potency: inactive
[5]
  Potency: inactive
[6]
  Z-AUC: 0.0424 (inactive)
[6]; [8]
  Z-AUC: 0.505
[6]; measured here: PEO4 Z-AUC
  Z-AUC: 0.28
[7]; HiBiT
  Potency: 27900 nM (active)
[7]; Viability
  Potency: 14000 nM (active)

## C[C@H]1CNC(=O)c2cnn3ccc(nc23)N[C@H](C)c2cc(F)ccc2O1
[1]
  Potency: 1170 nM (active)
[2]
  Potency: 1480 nM (active)
[3]
  Potency: 1180 nM (active)
[5]
  Potency: inactive
[6]
  Potency: 1550 nM (active)
[6]; [8]
  Z-AUC: -2.09
[6]; measured here: PEO4 Z-AUC
  Z-AUC: -2.06
[7]; HiBiT
  Potency: 4430 nM (active)

## O=C(CCCc1ccc2cccnc2n1)NCc1cc(-c2ccc(F)c(C(F)(F)F)c2)no1
[1]
  Potency: inactive
[2]
  Potency: inactive
[3]
  Potency: inactive
[5]
  Potency: inactive
[6]
  Z-AUC: -0.51 (inactive)
[6]; [8]
  Z-AUC: -0.432
[6]; measured here: PEO4 Z-AUC
  Z-AUC: -0.394

## CC(=O)c1cc2c(o1)C(=O)c1ccccc1C2=O
[1]
  Potency: 523 nM (active)
[2]
  Potency: 1860 nM (active)
[3]
  Potency: 1320 nM (active)
[4]
  Potency: 1290 nM (active)
[6]
  Potency: 549 nM (active)
[6]; [8]
  Z-AUC: -1.52
[6]; measured here: PEO4 Z-AUC
  Z-AUC: -1.88
[7]; HiBiT
  Potency: 249 nM (active)
[7]; Viability
  Potency: 394 nM (active)

## COc1nc(OCc2cccc(-c3ccccc3)c2C)ccc1CNCCNC(C)=O
[1]
  Potency: 16500 nM (active)
[2]
  Potency: 7420 nM (active)
[3]
  Potency: 7420 nM (active)
[4]
  Potency: inactive
[5]
  Potency: inactive
[6]
  Z-AUC: -0.638 (inactive)
[6]; [8]
  Z-AUC: -0.646
[6]; measured here: PEO4 Z-AUC
  Z-AUC: -0.574
[7]; HiBiT
  activity change, negative = inhibition: -16.7% (inactive)

## CN(C)C[C@@H]1CCn2cc(c3ccccc32)C2=C(C(=O)NC2=O)c2cn(c3ccccc23)CCO1
[1]
  Potency: 4660 nM (active)
[2]
  Potency: 7420 nM (active)
[3]
  Potency: 6610 nM (active)
[4]
  Potency: inactive
[5]
  Potency: inactive
[6]
  Z-AUC: 0.756 (inactive)
[6]; [8]
  Z-AUC: 0.389
[6]; measured here: PEO4 Z-AUC
  Z-AUC: 0.797
[7]; HiBiT
  Potency: 27900 nM (active)
